Measured values: PubChem BioAssay AID651610 (Broad Institute, 2012)
Screen size: about 360,000 compounds; about 3,900 (1.1%) were called active. This excerpt belongs to a sample that is enriched for actives. Unmarked numbers belong to inactive results.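 How the source made its calls: active means mean replicate inhibition score of at least 50 and every replicate individually at or above 50; inconclusive means only one of the two criteria met; inactive means mean below 50 and not all replicates reaching 50.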

assay: blockers of JRFL envelope-mediated fusion – HeLa-JRFL effector, CEM21 target cells, luciferase, primary screen (AID 651610); settings: HeLa-JRFL Env/CEM21 cell fusion, active compounds read high; at 16.7 µM unless noted;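 further: 0% = plate neutral controls and 100% = maraviroc near 300 nM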

Compound	inhibition
CC(=O)Nc1ccc(C(=O)/C=C/c2ccc[nH]2)cc1	3.48% [at 12.3 µM]
C[C@H](CO)N1C[C@H](C)[C@H](CN(C)C(=O)Nc2ccc(F)cc2)Oc2c(NC(=O)c3cnccn3)cccc2C1=O	30.7%
CSc1ccc(Oc2cccc3c2S(=O)(=O)N([C@H](C)c2ccccc2)C[C@@H](COCc2ccccc2)O3)cc1C	10.8% [at 12.3 µM]
C/C=C/c1ccc2c(c1)O[C@H](CN(C)C(=O)C1CCCCC1)[C@@H](C)CN([C@@H](C)CO)S2(=O)=O	8.29%
Cc1ccc(S(=O)(=O)Nc2ccc3c(c2)C(=O)N([C@H](C)CO)C[C@H](C)[C@H](CN(C)S(=O)(=O)c2ccc(F)cc2)OCCCC[C@@H](C)O3)cc1	-11.1%
C[C@H]1CN([C@@H](C)CO)C(=O)CCCn2nncc2CO[C@H]1CN(C)Cc1ccccc1	-11.7%
CCC(C(=O)NC(C)(C)C)n1c(-c2ccccc2)nc2ccccc21 (stereo not drawn)	-10.4% [at 12.3 µM]
O=C(C[C@H]1CC[C@@H]2NC[C@H](O)COC[C@H]2O1)NCCN1CCCCC1	18.8%
C[C@@H]1CCCCO[C@@H](CN(C)CC2CC2)[C@H](C)CN([C@H](C)CO)C(=O)c2cc(NC(=O)C3CCCCC3)ccc2O1	-2.41%
COc1ccc(N2C(=O)C(CC(=O)Nc3ccccc3)N(Cc3ccc(OC)c(OC)c3)C2=O)cc1 (stereo not drawn)	56.7% [at 12.3 µM] (active)
COc1ccc(-c2cnc3c(c2)C(=O)N([C@H](C)CO)C[C@H](C)[C@H](CN(C)S(=O)(=O)c2ccccc2)O3)cc1	11.4%
CCS(=O)(=O)Nc1ccc2c(c1)C(=O)N(C)[C@H]1CC[C@H](CC(=O)NCc3ccccc3F)O[C@H]1CO2	-0.764%
CS(=O)(=O)N(CC(=O)NC1CCCC1)Cc1ccc(F)cc1	12.4% [at 12.3 µM]
CC[C@]1(C(=O)OC)[C@H]2C(=O)N(Cc3ccccc3)C(=O)[C@H]2[C@H]2CN=C(SCc3ccccc3)N21	93.6% [at 12.3 µM] (active)
Cc1noc(C)c1NC(=O)N(C)C[C@H]1OCCCC[C@@H](C)Oc2ccc(NS(=O)(=O)c3ccc(Cl)cc3)cc2C(=O)N([C@@H](C)CO)C[C@H]1C	-65.1%
C[C@@H]1CN([C@H](C)CO)C(=O)c2cccc(NC(=O)Nc3cccc4ccccc34)c2O[C@@H]1CN(C)Cc1ccccc1	-16.3%
CCN(CC)CCCN=Cc1c(O)n(-c2ccc(C)cc2)c(=O)c2ccccc12	-12.6% [at 12.3 µM]
O=C(c1ccc(S(=O)(=O)N2CCCC2)cc1)N1CCN(c2ccccc2F)CC1	-21.7% [at 12.3 µM]
O=C1/C(=C\c2ccc([N+](=O)[O-])cc2)CS(=O)(=O)C/C1=C/c1ccc([N+](=O)[O-])cc1	85.4% [at 12.3 µM] (active)
Cc1ccc(Cc2c(-c3ccc(Cl)cc3)nc3c4ccccc4ccn23)cc1	0.563% [at 12.3 µM]
COc1ccccc1CNC(=O)CCCN1C(=O)NC2(CCCC2)C1=O	2.68% [at 12.3 µM]

Compound	inhibition
CC1CCN(C(=O)c2cccc(S(=O)(=O)N3CCCc4ccccc43)c2)CC1	39.9% [at 12.3 µM]
Cc1cc(S(=O)(=O)Nc2ccc(C(=O)NCC(c3ccco3)N3CCCC3)cc2)ccc1F (stereo not drawn)	57.1% [at 12.3 µM] (active)
COc1ccc2c3c(n(C)c2c1)[C@H](CO)N(C(=O)NC(C)C)CC31CCN(C(=O)NC(C)C)CC1	25.2%
O=C(C[C@@H]1C=C[C@H](NC(=O)Nc2ccc(C(F)(F)F)cc2)[C@H](CO)O1)NCc1cccc(F)c1	9.04%
O=C(Cc1ccc(-n2c(=O)c3sccc3n(Cc3ccc(F)cc3)c2=O)cc1)NCc1ccco1	0.234% [at 12.3 µM]
COc1ccc(N(CC(=O)Nc2ccc(C)cc2C)S(=O)(=O)c2ccccc2[N+](=O)[O-])c(OC)c1	31.2% [at 12.3 µM]
CN(C)CC(=O)N[C@H]1CC[C@H](CCNC(=O)C2CCCCC2)O[C@H]1CO	-245%
CCOC(=O)CNC(=O)N(C)[C@H]1C[C@H]2c3[nH]c4c(-c5ccc6c(c5)OCO6)cccc4c3CCN2C(=O)[C@H]1[C@H](C)O	-112% [at 12.3 µM]
Cc1ccc(Cc2c(-c3ccc(C)cc3)nc3c4ccccc4ccn23)cc1	14.4% [at 12.3 µM]
COc1ccc(NC(=O)Nc2ccc3c(c2)C(=O)N([C@H](C)CO)C[C@H](C)[C@@H](CN(C)Cc2ccc(C(=O)O)cc2)OCCCC[C@H](C)O3)cc1	-1.91%
O=C(COC(=O)Cn1cnc2ccccc2c1=O)NCc1ccccc1Cl	0.405% [at 12.3 µM]
CCN1C(=O)[C@H]2[C@@H](c3ccc(C(F)(F)F)cc3)N[C@]3(CCCN(Cc4ccc(Br)cc4)C3=O)[C@H]2C1=O	-31.5% [at 12.3 µM]
C[C@H]1CN([C@@H](C)CO)C(=O)c2cccc(NS(=O)(=O)c3ccc(Cl)cc3)c2O[C@H]1CN(C)S(=O)(=O)c1ccc(Cl)cc1	-26.5%
CCn1c(SCC(=O)NC2CCCC2)nnc1-c1ccoc1C	-2.28% [at 12.3 µM]
O=C(CN1CCOCC1)NCC[C@H]1CC[C@@H](NC(=O)Nc2ccc(Cl)cc2)[C@@H](CO)O1	2.67%
C[C@@H]1CN([C@@H](C)CO)C(=O)c2cc(N(C)C)ccc2O[C@H]1CN(C)Cc1ccc(C(F)(F)F)cc1	14.9%
C[C@H](CO)N1C[C@H](C)[C@@H](CN(C)C(=O)Nc2ccc3c(c2)OCO3)OCCCC[C@H](C)Oc2ccc(NC(=O)Nc3ccc4c(c3)OCO4)cc2C1=O	-2.35%
Cn1c2ccccc2c2c(C(=O)N3CCN(c4ccc(F)cc4)CC3)cn(C3CCCC3)c(=O)c21	67.5% [at 12.3 µM] (active)
O=C(C[C@@H]1CC[C@H](NC(=O)Nc2cc(F)ccc2F)[C@H](CO)O1)NCc1ccncn1	1.2%
CC[C@]1(C(=O)OC)[C@H]2C(=O)N(Cc3ccccc3)C(=O)[C@H]2[C@H]2CN=C(SCc3ccc(C#N)cc3)N21	87.6% [at 12.3 µM] (active)
COC(=O)[C@]12C[C@H](CC(=O)NCc3ccccc3)C(=O)N(CCC3=CCCCC3)C1=C[C@H](C(C)(C)C)O[C@@H]2C	67.5% [at 12.3 µM] (active)

Compound	inhibition
C[C@@H]1CN([C@@H](C)CO)C(=O)c2cc(NC(=O)Nc3cccc4ccccc34)ccc2O[C@H]1CN(C)Cc1ccc(Cl)c(Cl)c1	2.97%
O=C(NCC(F)(F)F)[C@H]1[C@H](CO)[C@H]2Cn3c(ccc(-c4ccncc4)c3=O)[C@H]2N1Cc1ccncc1	-9.96%
COc1cccc(NC(=O)N[C@@H]2CC[C@H](CC(=O)NCc3ccccn3)O[C@H]2CO)c1	-38%
O=C(N[C@H]1CC[C@@H](CCNS(=O)(=O)c2cccc(Cl)c2)O[C@@H]1CO)c1ccccc1	12.1%
CCC(=O)N(C)C[C@H]1Oc2ncc(-c3ccccc3OC)cc2C(=O)N([C@H](C)CO)C[C@H]1C	-7.79%
COc1ccc(C(CNC(=O)c2ccc(NS(=O)(=O)c3ccc(F)c(C)c3)cc2)N(C)C)cc1 (stereo not drawn)	-1.84% [at 12.3 µM]
O=C(Cc1ccncc1)Nc1ccc2c(c1)[C@@H]1C[C@H](CC(=O)N3CCCCC3)O[C@H](CO)[C@@H]1O2	9.17%
Cc1ccc(S(=O)(=O)Nc2cccc3c2O[C@@H](CN(C)C(=O)Nc2ccccc2)[C@H](C)CN([C@@H](C)CO)C3=O)cc1	8.55%
CNc1nc(Nc2ccc(C)c(Cl)c2)nc(N)c1[N+](=O)[O-]	17.7% [at 12.3 µM]
COC(=O)C[C@H]1CC[C@H](NC(=O)c2ccccc2)[C@@H](CO)O1	-4.18%
CO[C@@H]1CN(C)C(=O)c2cc(NC(=O)c3ccc(F)cc3)ccc2OC[C@H](C)NC[C@@H]1C	-6.15%
C[C@@H]1CN([C@H](C)CO)C(=O)c2cccc(NS(=O)(=O)c3cn(C)cn3)c2O[C@H]1CN(C)Cc1ccc(C(=O)O)cc1	16.1%
CCOC(=O)[C@]12CCC=C1N(CCC1=CCCCC1)C(=O)[C@H](CC(=O)NCc1ccc(C)o1)C2	-8.89% [at 12.3 µM]
CNC(=O)C1CN(C(=O)c2cccc(S(=O)(=O)N3CCc4ccccc43)c2)c2ccccc2O1 (stereo not drawn)	60.2% [at 12.3 µM] (active)
COc1ccc(-n2c(C)cc(C(=O)CSc3nnc(-c4cccs4)o3)c2C)cc1	89.2% [at 12.3 µM] (active)
O=C(CN1C(=O)c2ccccc2S1(=O)=O)N1CCc2ccccc21	63.8% [at 12.3 µM] (active)
C[C@H](O)C#Cc1cnc2c(c1)C(=O)N([C@H](C)CO)C[C@@H](C)[C@H](CN(C)CC1CCCCC1)O2	-6.75%
CC(C)(C)NCc1cc(Br)ccc1OC1CCCC1	14.4% [at 12.3 µM]
C[C@H]1CCCCO[C@@H](CN(C)Cc2ccc(C(=O)O)cc2)[C@@H](C)CN([C@@H](C)CO)C(=O)c2cc(NS(C)(=O)=O)ccc2O1	18.6%
CCOC(=O)[C@]12CCCC=C1N(CCC1=CCCCC1)C(=O)[C@H](CC(=O)NCCCOC)C2	20% [at 12.3 µM]
CC1(C)C(=O)Nc2ccccc2N1C(=O)COC(=O)Cn1cnc2ccccc2c1=O	-40.1% [at 12.3 µM]
